Screening results as filed in PubChem BioAssay.
SF-1 inh = SF-1 (human) inhibition. CHO-K1 Gal4-SF-1 LBD luciferase reporter. inhibition, % at 10 µM. 65,000 tested, 0.55% active. AID 525;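 active = inhibition above the mean inhibition of all tested compounds plus 3 SD, cut at about 48% in these data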;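 note: 0% = SF-1 transfected cells with DMSO and 100% = mock-transfected cells lacking SF-1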
Target sequence (Q13285 whole entry, looked up, the tested form may be a part): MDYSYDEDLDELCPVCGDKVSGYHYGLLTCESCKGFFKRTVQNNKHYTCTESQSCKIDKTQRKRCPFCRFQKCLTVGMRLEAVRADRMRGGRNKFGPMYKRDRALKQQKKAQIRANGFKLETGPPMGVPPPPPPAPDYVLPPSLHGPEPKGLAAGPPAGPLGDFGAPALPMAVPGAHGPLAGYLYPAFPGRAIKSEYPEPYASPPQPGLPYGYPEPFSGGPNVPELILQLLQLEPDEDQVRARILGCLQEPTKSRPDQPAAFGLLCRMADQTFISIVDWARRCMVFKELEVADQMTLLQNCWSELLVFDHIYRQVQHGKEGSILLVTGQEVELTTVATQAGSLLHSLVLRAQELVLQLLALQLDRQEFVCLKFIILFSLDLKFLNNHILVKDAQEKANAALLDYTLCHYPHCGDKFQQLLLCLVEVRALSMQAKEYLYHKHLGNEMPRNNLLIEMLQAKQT
Starred values were filed as active, the others as inactive. Many of the other results were omitted from the sample, so hits are more common in it than they were.

How did C[C@]12CCC(=O)C=C1CCC1C2CC[C@@]2(C)C1CC[C@@]2(O)CC#N (some centres not stated) do in these assays?
SF-1 inh: -14

What do the screens show for `Cc1ccc2cc3cc(C(=O)N4CCC5(CC4)OCCO5)oc3nc2c1`?
SF-1 inh: -13

What do the screens show for `O=C1C2CCN(CC2)[C@@H]1Cc1ccc2ccccc2c1O`?
SF-1 inh: -7

What do the screens show for `CCOP1(=S)Oc2cc3c(cc2C(C(=O)OC)(C(F)(F)F)O1)OCO3` (configuration not stated)?
SF-1 inh: -1

Results for Cc1cccc(N2CCc3c2nc2ccccc2c3N)c1 ?
SF-1 inh: 6

How did O=C(c1cc(Br)ccc1Cl)N1CCC2(CC1)OCCO2 do in these assays?
SF-1 inh: 8

What do the screens show for `COC(=O)c1ccc(N2C(=O)CC(N3CCC(n4c(=O)[nH]c5ccccc54)CC3)C2=O)cc1` (configuration not stated)?
SF-1 inh: 54*

What do the screens show for `CCOc1cc2[nH]c(=S)n(CCCC(=O)N3CCC4(CC3)OCCO4)c(=O)c2cc1OCC`?
SF-1 inh: -4

What do the screens show for `C=CCn1c(O)c(C(C)=Nc2ccc(C(=O)OCC)cc2)c(=O)[nH]c1=O`?
SF-1 inh: 4

What do the screens show for `CN1CCN(C(=O)COc2ccc(-c3nc4ccccc4s3)cc2)CC1`?
SF-1 inh: 71*

How did COc1ccc(C2C(C(=O)N3CCC4(CC3)OCCO4)c3cc(OC)c(OC)cc3C(=O)N2C)cc1 (configuration not stated) do in these assays?
SF-1 inh: 12

How did CCCCn1c(O)c(C=NCCCN(CC)CC)c(=O)[nH]c1=O do in these assays?
SF-1 inh: 4

How did O=P(CN1CCN(c2ccccc2)CC1)(N1CCCCC1)N1CCCCC1 do in these assays?
SF-1 inh: 33

How did C=CCOC(=O)C1=C(C)OC(N)=C(C#N)[C@@]12C(=O)N(CC(N)=O)c1ccccc12 do in these assays?
SF-1 inh: -2

Results for Cn1ncnc2c(=O)n(C)c(=O)nc1-2 ?
SF-1 inh: 96*

How did COc1cccc(-c2cc(C(F)(F)F)n3nc(C(=O)N4CCC5(CC4)OCCO5)cc3n2)c1 do in these assays?
SF-1 inh: -2

Results for CC(C(N)=O)N1CC(c2ccccc2)CC1=O (configuration not stated) ?
SF-1 inh: -12

Results for COCCn1cc(C(=O)N2CCC3(CC2)OCCO3)c2c3ccccc3n(C)c2c1=O ?
SF-1 inh: -1

How did OC1(c2ccc(F)cc2)CC2CCC(C1)N2Cc1nnnn1C1CCCCC1 (configuration not stated) do in these assays?
SF-1 inh: -14

What do the screens show for `CCCCn1c(O)c(C=NCCN2CCCCC2)c(=O)[nH]c1=O`?
SF-1 inh: 1

How did CC(C)NS(=O)(=O)c1ccc(OCC(=O)N2CCN(Cc3ccccc3)CC2)c(Cl)c1 do in these assays?
SF-1 inh: 17

How did CCC(=NCC1CCCO1)c1c(O)[nH]c(=O)[nH]c1=O (configuration not stated) do in these assays?
SF-1 inh: -2

What do the screens show for `C[C@@]1(CO)[C@H](O)CC[C@@]2(C)[C@H]1CC[C@H]1C[C@@H]3C[C@@]12CC[C@]3(O)CO`?
SF-1 inh: 84*

Results for CN1C(=O)C(C2(C#N)CCCCC2)C(=O)N(C)C1=O ?
SF-1 inh: -13

What do the screens show for `Cc1c2ccncc2c(C)c2c1[nH]c1ccccc12`?
SF-1 inh: 76*
